These results are taken from PubChem BioAssay (NCATS).

Where “and” joins values, the source holds several entries; their conditions need not be identical. Equal entries are not always repeated. Results filed as inconclusive are left out. Calls of active or inactive are those of the source. Unless noted, calls come from the whole dose curve; as a rule, active = well fitted curve in the direction sought with a large enough effect; inconclusive = small, poorly fitted or top-dose-only effect, or another doubt; inactive = no such curve, though single readings can be large; an effect the other way counts as inactive or inconclusive.

Assay [1] concerns the target Glucocorticoid receptor (Homo sapiens) (UniProt P04150). The experiment in a line: GR-GFP Redistribution (AID 450;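 active = compounds whose dose series gives a full or clear partial fitted curve of increased nuclear translocation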; note: potency is the fitted concentration of half-maximal effect). The following applies: U2OS GR-GFP nuclear translocation, laser cytometry, 2 h.
For assay [2] the target is unchanged. The assay is described as follows: GR-EFC Redistribution (AID 451; calls by dose curve; note: potency is the fitted concentration of half-maximal effect). The following applies: CHO-K1 GR-EFC translocation, beta-gal luminescence, 2 h. An outline of the steps:
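CHO-K1 cells stably expressing nuclear-localized β-gal enzyme acceptor and GR fused C-terminally to the enzyme donor fragment; ligand-driven nuclear translocation restores β-gal by complementation. Compounds titrated up to 46 uM final, 2 h at 37 °C; luminescence read.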

The nature of assay [3]: qHTS Assay for Lipid Storage Modulators (AID 1519; calls by dose curve). The following applies: Drosophila S3 cells, BODIPY lipid droplet/cell ratio, laser cytometry, cells loaded with oleic acid; for activity change, negative = inhibition: at 57.5 µM (top of the series). Summed up:
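Cells seeded at 5,000 per well were treated with compounds over a concentration series and loaded with oleic acid (400 uM, as added). Lipid droplet fluorescence (488 nm excitation, 500-530 nm channel) was read by laser-scanning cytometry and normalized to 20 uM Triacsin C.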

Assay [4] has as its target DNA dC->dU-editing enzyme APOBEC-3G (Homo sapiens) (UniProt Q9HC16). The experiment in a line: qHTS for inhibitors of Vif-A3G interactions: Validation (AID 588379). Note: 0% is about no effect. Particulars: Vif-A3G protein interaction assay; series mostly up to 46.1 µM. An outline of the steps:
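Yellow fluorescence (Ex 488, Em 500-530) of Vif-coexpressing HeLa A3G-eYFP cells, scanned by Acumen cytometer, reports blocked A3G degradation. Cells plated at 700/well overnight at 37 deg C before compound addition, then a further overnight compound incubation at 37 deg C.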

Assay [5] concerns Zika virus NS2B-NS3 protease. The assay is described as follows: Primary screen GU AMC qHTS for Zika virus inhibitors (AID 1347154).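 Note: 0% = no-inhibitor control and -100% = no-enzyme control; nearly all actives have a fitted effect of over 70% in size.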 The following applies: Zika NS2B-NS3 unlinked protease, AMC fluorogenic substrate; series mostly up to 54.1 µM. An outline of the steps:
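Unlinked Zika NS2B hydrophilic domain/NS3 protease domain noncovalent complex (25 nM final) in 10 mM Tris-HCl pH 8.0, 0.01% Tween 20, with AMC peptide substrate. Fluorescence (ex 340, em 450 nm) change over 15 min, room temperature; percent inhibition fitted to 4-parameter Hill equation.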
In general terms: Quantitative high-throughput screening tests each substance at several concentrations.

Assay [6] in a line: Primary qHTS for small molecule stabilizers of the endoplasmic reticulum resident proteome: Secreted ER Calcium Modulated Protein (SERCaMP) assay (AID 1508630). Note: % is set by controls: 0 for no effect and ±100 for the full control effect. The following applies: SH-SY5Y GLuc-SERCaMP (Gaussia luciferase released on ER calcium loss) secretion, thapsigargin, luminescence; series mostly up to 38.4 µM. Summed up: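 The SH-SY5Y reporter protocol was run at 3 concentrations up to 38.3 uM (primary) or 11 concentrations (follow-up): 16 h compound, 100 nM thapsigargin for 4 h, then extracellular luciferase luminescence.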

The target of assay [7] is Mitogen-activated protein kinase 10 (Mus musculus) (UniProt Q61831). The assay is described as follows: JNK3 AlphaScreen Assay (AID 530; active = well fitted curve in either direction with a large enough effect, not every such curve was filed as active;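 note: kinase came from lysate of stimulated human HepG2 cells; % is set by controls: 0 for no effect and ±100 for the full control effect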). The following applies: JNK3 lysate, c-Jun phosphorylation; series mostly up to 57.1 µM. Summed up: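 Phosphorylation of biotinylated GST-cJun(1-79) at Ser73 is measured by AlphaScreen proximity luminescence. Enzyme is JNK3 in HepG2 lysates activated with interleukin-1beta and tumor necrosis factor alpha; ATP is 10 uM final.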

In assay [8] the target is Cytochrome P450 3A4 (Homo sapiens) (UniProt P08684). The experiment in a line: qHTS Assay for Activators of Cytochrome P450 3A4 (AID 885). Note: nearly all actives have a fitted effect of over 65% in size. Note: potency is the fitted concentration of half-maximal effect. Particulars: recombinant CYP3A4, Luciferin-PPXE luminescence, 60 min; series mostly up to 57.1 µM. An outline of the steps:
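Using 20nM recombinant human CYP3A4 in potassium phosphate (200mM), substrate Luciferin-PPXE at 25uM, luminescent luciferin detection followed a 60-min RT NADPH reaction; data scaled to 57 uM ketoconazole.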

Assay [9] concerns the target Ubiquitin carboxyl-terminal hydrolase 1 (Homo sapiens) (UniProt O94782). The assay is described as follows: Inhibitors of USP1/UAF1: Pilot qHTS (AID 504865).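 Note: rhodamine fluorescence freed from ubiquitin-rhodamine substrate followed over time; top concentration of the series differs between compounds; % is set by controls: 0 for no effect and ±100 for the full control effect; nearly all actives have a fitted effect of over 35% in size.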 Particulars: purified USP1/UAF1, Ub-rhodamine cleavage fluorescence; series mostly up to 114 µM. An outline of the steps:
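In 50mM HEPES pH 7.8 containing 0.5mM EDTA, 1mM TCEP, 0.1 mg/ml BSA and 0.01% Tween-20, 1nM USP1/UAF1 is exposed to compound for 15 min, then Ub-Rho (150nM final) is added and fluorescence is read over time.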

The nature of assay [10]: AP1 Signaling Pathway (AID 357; active = well fitted curve in either direction with a large enough effect, not every such curve was filed as active; note: % is set by controls: 0 for no effect and ±100 for the full control effect). Particulars: ME-180 AP-1-bla reporter, EGF-induced, beta-lactamase ratio, 5 h; at 38 µM (top of the series). Summed up: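 AP-1-bla ME-180 cells with beta-lactamase reporter under AP-1 response element, stimulated with EC50 EGF; compounds titrated, 5 hours at 37 degrees Celsius. CCF4 read at 460/530 nm ratio; positive and negative modulators judged by AC50.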

The target in assay [11] is Cytochrome P450 1A2 (Homo sapiens) (UniProt P05177). The experiment in a line: p450-cyp1a2 (AID 410; calls by dose curve; note: potency is the fitted concentration of half-maximal effect;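 for activity change, negative = inhibition: -100% = full effect of reference inhibitor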). The following applies: recombinant CYP1A2, luciferin-ME demethylation, luminescence; series mostly up to 57 µM. Summed up:
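O-Demethylation of luciferin 6' methyl ether by human CYP1A2 is monitored as luciferase luminescence. Substrate sits at Km (100uM); enzyme is 20nM. Values are scaled to 57 uM furafylline as maximal inhibition.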

Assay [12] is described as follows: NFAT Signaling Pathway (AID 444; active = well fitted curve in either direction with a large enough effect, not every such curve was filed as active;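 note: carbachol stimulus at about its EC50 of 1 µM final; % is set by controls: 0 for no effect and ±100 for the full control effect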). Particulars: Jurkat NFAT-bla M1, carbachol, beta-lactamase ratio, 5 h; at 38 µM (top of the series). An outline of the steps: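 Jurkat cells carrying an NFAT-driven β-lactamase reporter and co-transfected muscarinic M1 receptor were treated with compound plus carbachol (1 uM final, an EC50 level) for 5 h at 37 °C. CCF4 loading followed for 1 h at RT; 460/530 nm ratio gave %activity.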

Assay [13] is described as follows: Stat Signaling Pathway (AID 446; active = well fitted curve in either direction with a large enough effect, not every such curve was filed as active). Particulars: ME-180 (cervical carcinoma) SIE beta-lactamase reporter, IL-6 stimulated, 5 h; at 38 µM (top of the series). An outline of the steps:
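Overnight-plated ME-180 cells bearing a STAT Inducible Element beta-lactamase reporter; 5 h co-exposure to compound and 40 pM IL-6; values normalized to 300 pM IL-6 and 125 nM JAK inhibitor controls.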

Assay [14] concerns the target Guanine nucleotide-binding protein G(i) subunit alpha-1 (Homo sapiens) (UniProt P63096). The assay is described as follows: qHTS Assay for Inhibitors of RGS12 GoLoco Motif Activity (Green Fluorophore) (AID 879).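 Note: 0% = labeled peptide with Gαi1 and full inhibition = labeled peptide alone without protein; negative values mean loss of peptide binding seen as reduced polarization.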 The following applies: Galphai1/FITC-RGS12 GoLoco peptide, fluorescence polarization; series mostly up to 57.1 µM. Summed up: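 A drop in FITC polarization marked displacement of the FITC-tagged RGS12 GoLoco peptide (10 nM) from Gαi1 (50 nM). Compounds were incubated 10 min at room temperature in Tris pH 7.5 buffer containing 150 mM NaCl, 0.1 mM GDP and 0.05% NP40; unlabeled peptide titration served as control.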

Assay [15] concerns the target Cytochrome P450 2C19 (Homo sapiens) (UniProt P33261). The assay is described as follows: qHTS Assay for Inhibitors and Substrates of Cytochrome P450 2C19 (AID 899). Note: % is set by controls: 0 for no effect and ±100 for the full control effect; nearly all actives have a fitted effect of over 60% in size. The following applies: recombinant CYP2C19, luciferin-H EGE luminescence; series mostly up to 57.1 µM. An outline of the steps:
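NADPH-dependent conversion of Luciferin-H EGE (10uM, at KM) by 5nM enzyme in 50mM KPO4, 60 min at 37C following 10 min compound preincubation. Stopped with luciferin detection buffer; luminescence read after 20 min.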

A short description of assay [16]: qHTS Assay for Identification of Small Molecule Agonists for Thrombopoietin (TPO) Signaling Pathway (AID 917). Note: % is set by controls: 0 for no effect and ±100 for the full control effect. The following applies: TPO signaling pathway reporter cells, agonist qHTS, stimulated with TPO at its EC50; series mostly up to 38.5 µM. Summed up:
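Cell-based luciferase reporter screen. Mouse Ba/F3 line stably expressing human TPO receptor; IL-3 removed overnight before plating. Co-treatment with compound and EC50 TPO (26 pM), 24 hrs at 37 C, then luminescence.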

Assay [17] concerns the target Pyruvate kinase (Leishmania mexicana) (UniProt Q27686). The experiment in a line: qHTS Validation Assay for Inhibitors of Leishmania Mexicana Pyruvate Kinase (AID 945).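 Note: 0% = DMSO only neutral control wells.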 The following applies: purified L. mexicana pyruvate kinase, enzyme activity, E451W mutant enzyme; series mostly up to 57.5 µM. An outline of the steps: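 Read-out: luminescence from PKLight stop/detection reagent, data normalized to DMSO. Reaction: 0.2 nM E451W LmPYK, 0.5 mM PEP, 0.1 mM ADP, pH 7.2, 1 h room temperature.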

Assay [18] concerns the target Alpha-galactosidase A (Homo sapiens) (UniProt P06280). The assay is described as follows: Counterscreen for Glucocerebrosidase Inhibitors: qHTS Assay for Human alpha-Galactosidase at pH 4.5 (AID 992). Note: 0% is about no effect. Particulars: purified enzyme, fluorogenic substrate; series mostly up to 76.9 µM. Summed up:
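Each compound is preincubated briefly with 2 nM enzyme before substrate addition (80 uM); plates then sit 20 min at ambient temperature, are quenched with 1M NaOH/1M glycine, and read fluorometrically.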
For orientation: A counterscreen serves to expose hits that act by an unwanted route or on another target.

Assay [19] concerns the target alpha-glucosidase (Oryza sativa, rice) (UniProt Q653V4). The assay is described as follows: Counterscreen for Glucocerebrosidase Inhibitors: qHTS Assay for Rice alpha-Glucosidase at pH 5.0 (AID 997).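 Note: 0% = full activity with enzyme and -100% = basal without enzyme.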 The following applies: rice alpha-glucosidase enzyme activity; series mostly up to 76.9 µM. An outline of the steps: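 Endpoint fluorogenic assay at pH 5.0: compounds (0.7 nM to 77 uM) titrated against 4 nM rice enzyme and 400 uM 4-MU-alpha-glucoside for 20 min at room temperature; NaOH/glycine stop, read ex 365/em 440 nm, Hill-fitted AC50.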

Assay [20] deals with 3',5'-cyclic-AMP phosphodiesterase 4B (Homo sapiens) (UniProt Q07343). The experiment in a line: qHTS Assay for Inhibitors of PDE-IV (AID 607; active = well fitted activation curve with a large enough effect in the main read-out, with a control signal flat, not every such curve was filed as active; note: % of control where 0% means no effect). Particulars: HEK293 ACTOne CNG channel cells, membrane potential fluorescence; series mostly up to 22.9 µM. An outline of the steps: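 Live HEK293 cells with a modified cyclic nucleotide-gated (CNG) channel report intracellular cAMP via membrane-potential dye fluorescence (ex 535/em 590 nm). Endogenous PDE-IV was targeted. Compounds were tested at up to 22.9 uM final; RO 20-1724 100 uM served as control.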
Chain of 3',5'-cyclic-AMP phosphodiesterase 4B (Homo sapiens) (Q07343 whole entry, looked up): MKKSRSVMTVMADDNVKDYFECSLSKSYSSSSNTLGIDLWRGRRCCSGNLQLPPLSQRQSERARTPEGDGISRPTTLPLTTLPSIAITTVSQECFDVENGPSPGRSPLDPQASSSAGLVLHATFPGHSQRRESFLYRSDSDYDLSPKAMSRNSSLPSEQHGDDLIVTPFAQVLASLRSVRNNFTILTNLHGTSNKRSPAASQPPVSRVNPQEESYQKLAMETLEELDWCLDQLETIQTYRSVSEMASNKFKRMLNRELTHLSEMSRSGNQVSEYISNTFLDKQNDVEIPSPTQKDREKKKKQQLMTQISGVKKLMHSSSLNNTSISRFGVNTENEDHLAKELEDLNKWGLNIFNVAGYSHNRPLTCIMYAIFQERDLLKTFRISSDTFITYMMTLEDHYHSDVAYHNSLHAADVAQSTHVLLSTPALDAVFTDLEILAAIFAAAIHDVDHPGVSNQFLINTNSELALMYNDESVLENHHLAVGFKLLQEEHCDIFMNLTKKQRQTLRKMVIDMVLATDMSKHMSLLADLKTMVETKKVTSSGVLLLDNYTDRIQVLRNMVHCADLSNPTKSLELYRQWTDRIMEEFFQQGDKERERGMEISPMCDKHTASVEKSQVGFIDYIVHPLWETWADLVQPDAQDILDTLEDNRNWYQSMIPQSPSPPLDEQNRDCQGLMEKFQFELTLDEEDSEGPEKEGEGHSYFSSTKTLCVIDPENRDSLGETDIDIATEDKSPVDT

Where [21] appears, read: measured here: cell count channel max response.
Where [22] appears, read: measured here: lipid channel max response.

Chain of Glucocorticoid receptor (Homo sapiens) (P04150 whole entry, looked up): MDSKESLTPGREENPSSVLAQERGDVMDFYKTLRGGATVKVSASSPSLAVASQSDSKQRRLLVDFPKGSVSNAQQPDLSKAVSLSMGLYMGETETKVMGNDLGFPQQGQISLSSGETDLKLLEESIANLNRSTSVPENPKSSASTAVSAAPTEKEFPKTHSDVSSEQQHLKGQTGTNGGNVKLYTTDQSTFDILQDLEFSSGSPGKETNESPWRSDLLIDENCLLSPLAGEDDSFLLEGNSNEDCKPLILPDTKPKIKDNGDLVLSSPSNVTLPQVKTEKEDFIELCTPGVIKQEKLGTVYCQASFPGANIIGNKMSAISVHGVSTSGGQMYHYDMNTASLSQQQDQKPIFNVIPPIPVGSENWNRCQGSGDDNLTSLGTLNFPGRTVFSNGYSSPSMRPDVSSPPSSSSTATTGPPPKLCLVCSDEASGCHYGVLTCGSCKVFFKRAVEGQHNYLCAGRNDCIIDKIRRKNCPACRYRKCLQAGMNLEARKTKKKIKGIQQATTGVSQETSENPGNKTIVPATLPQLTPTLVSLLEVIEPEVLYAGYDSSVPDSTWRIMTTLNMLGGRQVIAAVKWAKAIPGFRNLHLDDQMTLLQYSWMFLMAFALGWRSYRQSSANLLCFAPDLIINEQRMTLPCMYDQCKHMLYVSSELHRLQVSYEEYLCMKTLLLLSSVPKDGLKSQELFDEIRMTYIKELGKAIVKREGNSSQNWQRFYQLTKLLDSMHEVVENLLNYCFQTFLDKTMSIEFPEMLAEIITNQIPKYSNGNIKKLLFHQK
Chain of Cytochrome P450 1A2 (Homo sapiens) (P05177 whole entry, looked up): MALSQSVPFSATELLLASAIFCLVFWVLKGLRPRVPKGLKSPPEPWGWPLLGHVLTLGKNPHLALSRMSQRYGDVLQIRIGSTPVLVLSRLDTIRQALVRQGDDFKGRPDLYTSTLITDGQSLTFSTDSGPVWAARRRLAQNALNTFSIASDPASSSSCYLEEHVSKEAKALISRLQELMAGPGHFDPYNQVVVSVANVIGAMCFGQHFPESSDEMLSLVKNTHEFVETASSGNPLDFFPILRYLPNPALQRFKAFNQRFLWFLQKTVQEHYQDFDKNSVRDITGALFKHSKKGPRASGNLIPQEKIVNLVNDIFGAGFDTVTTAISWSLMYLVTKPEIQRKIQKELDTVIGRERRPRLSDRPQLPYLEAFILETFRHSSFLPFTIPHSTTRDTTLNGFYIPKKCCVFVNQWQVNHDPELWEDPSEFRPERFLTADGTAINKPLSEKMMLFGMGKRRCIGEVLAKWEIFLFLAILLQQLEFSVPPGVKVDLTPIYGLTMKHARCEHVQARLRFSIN
Chain of DNA dC->dU-editing enzyme APOBEC-3G (Homo sapiens) (Q9HC16 whole entry, looked up): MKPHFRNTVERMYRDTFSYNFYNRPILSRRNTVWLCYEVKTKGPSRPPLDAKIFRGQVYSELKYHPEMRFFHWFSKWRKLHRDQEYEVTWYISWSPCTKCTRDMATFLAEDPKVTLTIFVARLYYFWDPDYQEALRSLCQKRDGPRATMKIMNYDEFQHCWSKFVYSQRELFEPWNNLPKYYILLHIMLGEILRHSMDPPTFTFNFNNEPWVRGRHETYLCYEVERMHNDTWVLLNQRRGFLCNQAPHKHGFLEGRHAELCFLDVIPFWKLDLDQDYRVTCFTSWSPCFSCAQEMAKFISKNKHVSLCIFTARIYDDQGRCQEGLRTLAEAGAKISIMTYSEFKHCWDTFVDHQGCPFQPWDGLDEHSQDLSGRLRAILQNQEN
Chain of Alpha-galactosidase A (Homo sapiens) (P06280 whole entry, looked up): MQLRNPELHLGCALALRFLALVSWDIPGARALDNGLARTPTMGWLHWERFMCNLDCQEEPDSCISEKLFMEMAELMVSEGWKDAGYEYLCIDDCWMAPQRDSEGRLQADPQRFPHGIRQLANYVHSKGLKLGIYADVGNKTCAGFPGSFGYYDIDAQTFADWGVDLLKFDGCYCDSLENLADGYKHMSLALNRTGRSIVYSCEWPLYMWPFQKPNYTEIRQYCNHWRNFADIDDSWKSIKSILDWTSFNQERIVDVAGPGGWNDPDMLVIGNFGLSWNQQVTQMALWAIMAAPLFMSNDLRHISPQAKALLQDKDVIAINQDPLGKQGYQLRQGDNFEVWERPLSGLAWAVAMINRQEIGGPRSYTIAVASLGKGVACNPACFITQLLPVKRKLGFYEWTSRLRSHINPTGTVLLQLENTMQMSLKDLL
Chain of Guanine nucleotide-binding protein G(i) subunit alpha-1 (Homo sapiens) (P63096 whole entry, looked up): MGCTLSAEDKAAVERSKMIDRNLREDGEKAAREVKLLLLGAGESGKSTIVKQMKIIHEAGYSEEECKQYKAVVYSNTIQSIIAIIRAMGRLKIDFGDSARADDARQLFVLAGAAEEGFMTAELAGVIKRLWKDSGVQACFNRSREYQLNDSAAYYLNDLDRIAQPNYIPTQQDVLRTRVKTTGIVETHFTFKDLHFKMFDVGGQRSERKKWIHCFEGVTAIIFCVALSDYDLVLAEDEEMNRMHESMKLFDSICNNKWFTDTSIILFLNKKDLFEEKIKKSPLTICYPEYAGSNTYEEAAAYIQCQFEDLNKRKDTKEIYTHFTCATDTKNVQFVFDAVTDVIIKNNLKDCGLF
Chain of Pyruvate kinase (Leishmania mexicana) (Q27686 2-499 E452W): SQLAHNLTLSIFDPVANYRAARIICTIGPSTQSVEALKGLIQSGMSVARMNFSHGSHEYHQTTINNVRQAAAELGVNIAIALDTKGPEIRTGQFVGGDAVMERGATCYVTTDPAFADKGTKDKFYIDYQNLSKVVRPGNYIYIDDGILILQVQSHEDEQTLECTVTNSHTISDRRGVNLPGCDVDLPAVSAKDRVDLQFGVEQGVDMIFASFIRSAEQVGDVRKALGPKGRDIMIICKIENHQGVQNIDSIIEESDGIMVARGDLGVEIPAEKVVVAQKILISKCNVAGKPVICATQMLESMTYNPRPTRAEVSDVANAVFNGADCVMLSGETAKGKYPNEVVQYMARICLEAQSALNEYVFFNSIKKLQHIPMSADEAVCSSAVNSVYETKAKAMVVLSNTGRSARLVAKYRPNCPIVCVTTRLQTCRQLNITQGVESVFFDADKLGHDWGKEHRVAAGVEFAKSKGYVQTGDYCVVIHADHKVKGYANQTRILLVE
Chain of Cytochrome P450 3A4 (Homo sapiens) (P08684 whole entry, looked up): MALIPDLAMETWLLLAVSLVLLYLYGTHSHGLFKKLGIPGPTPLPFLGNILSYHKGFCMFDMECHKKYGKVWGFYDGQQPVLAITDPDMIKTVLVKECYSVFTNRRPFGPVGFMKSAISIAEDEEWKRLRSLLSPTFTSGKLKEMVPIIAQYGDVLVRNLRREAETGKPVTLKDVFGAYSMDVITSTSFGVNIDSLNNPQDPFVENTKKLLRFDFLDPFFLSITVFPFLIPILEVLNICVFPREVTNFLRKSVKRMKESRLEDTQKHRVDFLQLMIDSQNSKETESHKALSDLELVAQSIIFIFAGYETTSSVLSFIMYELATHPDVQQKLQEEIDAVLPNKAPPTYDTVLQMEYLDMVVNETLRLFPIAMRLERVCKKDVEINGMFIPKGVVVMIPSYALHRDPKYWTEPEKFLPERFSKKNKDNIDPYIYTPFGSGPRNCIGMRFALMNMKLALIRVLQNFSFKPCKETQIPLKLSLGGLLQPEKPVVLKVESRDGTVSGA
Chain of Ubiquitin carboxyl-terminal hydrolase 1 (Homo sapiens) (O94782 whole entry, looked up): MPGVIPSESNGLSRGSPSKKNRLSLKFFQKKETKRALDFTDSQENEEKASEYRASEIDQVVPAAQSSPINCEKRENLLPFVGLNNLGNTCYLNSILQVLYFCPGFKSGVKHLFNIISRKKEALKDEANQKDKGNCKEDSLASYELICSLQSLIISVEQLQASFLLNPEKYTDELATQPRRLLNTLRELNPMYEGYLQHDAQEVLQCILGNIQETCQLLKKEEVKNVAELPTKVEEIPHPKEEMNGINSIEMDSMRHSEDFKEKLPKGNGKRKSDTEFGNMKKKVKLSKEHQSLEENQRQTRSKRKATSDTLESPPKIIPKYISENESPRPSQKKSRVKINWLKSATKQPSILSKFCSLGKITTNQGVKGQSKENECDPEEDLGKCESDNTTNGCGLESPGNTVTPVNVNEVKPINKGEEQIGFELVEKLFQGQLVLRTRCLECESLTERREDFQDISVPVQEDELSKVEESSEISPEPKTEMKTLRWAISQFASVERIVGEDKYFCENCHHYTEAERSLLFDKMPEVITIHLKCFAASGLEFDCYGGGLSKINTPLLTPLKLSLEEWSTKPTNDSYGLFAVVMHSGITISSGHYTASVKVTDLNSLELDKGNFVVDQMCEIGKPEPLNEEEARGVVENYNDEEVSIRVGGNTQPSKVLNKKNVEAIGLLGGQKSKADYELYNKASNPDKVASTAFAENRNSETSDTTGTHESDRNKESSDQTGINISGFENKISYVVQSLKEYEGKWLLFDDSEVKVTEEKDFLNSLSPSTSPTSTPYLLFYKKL

`CCCn1c(=O)c2[nH]c(-c3ccc(OCC(=O)Nc4ccc(C(C)=O)cc4)cc3)nc2n(CCC)c1=O`: the Potency in assay [1] and in [2] was > 46 µM (inactive) each time. For the same molecule, the activity change, negative = inhibition in assay [3] was 5.04% (inactive). Further, the max response was determined as 6.38% in assay [3] (setting [21]) and 10.1% in [3] (setting [22]). In addition, the Potency result in [4], in [5] and in [6] was “inactive” each time.
For `CNC(=O)[C@H]1O[C@@H](n2cnc3c(NCc4cccc(I)c4)nc(Cl)nc32)[C@H](O)[C@@H]1O`, the Potency entry in assay [5] and in [6] was “inactive” each time.
For `NC(C(=O)O)c1cc(O)c(Cl)c(O)c1` (centres undefined), the Potency result in [5] and in [6] was “inactive” throughout.
Regarding `O[C@@H](c1ccccc1)C1CCN(CCc2ccccc2)CC1`, the Potency in assay [1] was > 46 µM (inactive); in assay [2], > 46 µM (inactive); in assay [8] it was 15.8 µM (active). The Potency result in [7], in [4], in [5] and in assay [6] was “inactive” in each case. For the same molecule, in assay [3], the activity change, negative = inhibition is 3% (inactive). The max response in assay [3] (setting [21]) is 5.72%; in assay [3] (setting [22]) it was 10.3%.
With `Cc1cc(C(=O)O)ccc1[C@H](N)C(=O)O`, the Potency in [1] was > 46 µM (inactive). In addition, the Potency result in assay [7], in assay [4], in assay [5] and in [6] was “inactive” throughout. Moreover, in assay [3], the activity change, negative = inhibition is 1.88% (inactive). The max response in assay [3] (setting [21]) worked out at 7.87%; in assay [3] (setting [22]) it was 9.03%.
As to `CC(C)=CCC/C(C)=C/CC/C(C)=C/CC/C(C)=C/CO`, the activity change, negative = inhibition in [3] is 7.37% (inactive). For the same molecule, the values for the max response in assay [3] (setting [21]) and in assay [3] (setting [22]) were 9.56% and 21.5%, respectively. For the same molecule, the Potency entry in assay [9], in assay [5] and in assay [6] was “inactive” each time.
As for `CC[C@H](C)N(C)C(=O)c1cc2ccccc2c(-c2ccccc2Cl)n1`, the activity change, negative = inhibition in [10] is -18% (inactive); in assay [12], -2.88% (inactive). The Potency result in [11], in assay [7], in assay [8], in [15], in assay [16] and in [17] was “inactive” in each case. The Potency entry in assay [4], in [5] and in assay [6] was “inactive” each time. Also, in assay [13], the activity, negative = inhibition is 8.11% (inactive). For the same molecule, the molecule was classed as inactive in [14], in [18] and in [19].
As for `N#CC(=C(/N)Sc1ccccc1N)/C(C#N)=C(/N)Sc1ccccc1N`, the activity change, negative = inhibition in assay [10] was -84.2% (active); in assay [12], 8.23% (inactive). Besides, the Potency in assay [11] is 12.6 µM (active) and 31.6 µM (active); in [1], > 46 µM (inactive); in [2], > 46 µM (inactive). Also, the Potency entry in [7], in [20], in assay [17], in assay [5] and in assay [6] was “inactive” in each case. The outcome in assay [14], in assay [18] and in [19] was inactive.
